Laboratory results published in PubChem BioAssay (NCI).
The panel holds about 79,000 compounds, 15% with a hit somewhere; the sample as a whole holds those more often. Active and inactive are the calls of the source. No stated cut-off is given here; in the data, active means growth inhibition above about 70%; inactive means the rest.

Key:
[1] = NCI Yeast Anticancer Drug Screen. Data for the rad52 strain (AID 147);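 further: 0% = growth of vehicle-treated control cultures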; conditions: S. cerevisiae rad52 mutant growth inhibition, active compounds read high
Method in brief: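 Growth of repair-deficient yeast cells was compared between compound-treated and vehicle-treated cultures to give percent inhibition.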

[2] = NCI Yeast Anticancer Drug Screen. Data for the wt1 strain (AID 149);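 further: 0% = growth of vehicle-treated wt1 cultures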; conditions: S. cerevisiae wt1 strain (SPY 50644) growth inhibition, active compounds read high
Method in brief: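 wt1 yeast, compound-treated; % growth inhibition vs vehicle control.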

[3] = NCI Yeast Anticancer Drug Screen. Data for the rad50EPP+ strain (AID 151);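 further: 0% = growth of vehicle-treated control cultures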; conditions: S. cerevisiae rad50 mutant strain, active compounds read high
Method in brief: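 Measured: growth inhibition of rad50EPP+ yeast. Reference: vehicle-treated controls. Screen uses strains with defined genetic alterations in DNA damage repair or cell cycle control.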

[4] = NCI Yeast Anticancer Drug Screen. Data for the rad50 strain (AID 155);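 further: 0% = growth of vehicle-only cultures of the same strain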; conditions: S. cerevisiae rad50 strain growth inhibition, active compounds read high
Method in brief: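 Genetically altered yeast (DNA repair pathway); compound treatment; growth inhibition vs vehicle ctrl.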

[5] = NCI Yeast Anticancer Drug Screen. Data for the mec2-1 strain (AID 157); conditions: S. cerevisiae mec2-1 strain, active compounds read high
Method in brief: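 Compounds were applied to mec2-1 yeast cells. Their growth was then compared with that of vehicle-treated cultures to give growth inhibition.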

[6] = NCI Yeast Anticancer Drug Screen. Data for the rad14 strain (AID 159);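 further: 0% = growth of vehicle-treated control cultures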; conditions: S. cerevisiae rad14 strain growth inhibition, active compounds read high
Method in brief: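 Test compounds were applied to a repair-deficient yeast strain. Its growth was then compared with that of cultures given vehicle alone, and inhibition was expressed relative to those controls.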

[7] = NCI Yeast Anticancer Drug Screen. Data for the sgs1 mgt1 strain (AID 161);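 further: 0% = growth of cultures given vehicle only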; conditions: S. cerevisiae sgs1 mgt1 strain, active compounds read high
Method in brief: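 Compounds are added to genetically altered yeast, and growth is compared with cultures given vehicle alone to give percent inhibition.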

[8] = NCI Yeast Anticancer Drug Screen. Data for the CLN2oe strain (AID 163);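 further: 0% = growth of vehicle-only control cultures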; conditions: S. cerevisiae CLN2oe strain, active compounds read high
Method in brief: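 Cells of an engineered yeast line with disturbed cell-cycle regulation are treated with compound. Inhibition of growth is then calculated relative to the vehicle-treated reference.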

[9] = NCI Yeast Anticancer Drug Screen. Data for the cln2 rad14 strain (AID 165);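 further: 0% = growth equal to vehicle treated cultures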; conditions: S. cerevisiae cln2 rad14 strain, active compounds read high
Method in brief: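 Strain: cln2 rad14 yeast, altered in cell cycle control and DNA damage repair. Read-out: growth inhibition vs vehicle.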

[10] = NCI Yeast Anticancer Drug Screen. Data for the bub3 strain (AID 167); conditions: S. cerevisiae bub3 mutant strain, active compounds read high
Method in brief: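 Yeast carrying a defined mutation is treated with each compound, and growth is compared with that of vehicle-exposed cells to give inhibition.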

[11] = NCI Yeast Anticancer Drug Screen. Data for the wt2 strain (AID 169);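 further: 0% = growth of vehicle-treated yeast cultures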; conditions: S. cerevisiae wt2 strain growth inhibition, active compounds read high
Method in brief: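 Growth of compound-treated yeast is measured and expressed as inhibition relative to vehicle-only controls.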

[12] = NCI Yeast Anticancer Drug Screen. Data for the mlh1 strain (AID 171);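 further: 0% = growth of vehicle-treated control cultures of the same strain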; conditions: S. cerevisiae mlh1 strain growth inhibition, active compounds read high
Method in brief: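 Test agents were incubated with yeast bearing a defined DNA damage repair or cell cycle control alteration; values are growth inhibition normalised to vehicle-treated cultures.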

[13] = NCI Yeast Anticancer Drug Screen. Data for the sgs1 strain (AID 173);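 further: 0% = growth of vehicle-only control cultures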; conditions: S. cerevisiae sgs1 mutant, active compounds read high
Method in brief: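 Strain with an altered DNA repair or cell cycle pathway exposed to compound. Growth then measured. Value = inhibition versus vehicle control.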

[14] = NCI Yeast Anticancer Drug Screen. Data for the mlh1 rad18 strain (AID 175); conditions: S. cerevisiae mlh1 rad18 strain growth inhibition, active compounds read high
Method in brief: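 A repair-deficient yeast strain is exposed to test compound, and growth is scored relative to vehicle-treated controls.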

[15] = NCI Yeast Anticancer Drug Screen. Data for the rad18 strain (AID 177); conditions: S. cerevisiae rad18 mutant growth inhibition, active compounds read high
Method in brief: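 DNA-repair-defective yeast; compound treatment; growth inhibition scored against vehicle.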

[16] = at 5.0 µM (retest, dose inferred, filed as 0.5)
[17] = at 50.0 µM (retest, dose inferred, filed as 5.0)

Measured: growth inhibition

O=Cc1ccccc1C=O
inactive: [1]; at 1.2 µM -13% | [1]; at 3.7 µM -11% | [1]; at 11.0 µM -7% | [1]; at 33.0 µM 4% | [2]; at 1.2 µM -35% | [2]; at 3.7 µM -31% | [2]; at 11.0 µM -17% | [2]; at 33.0 µM 0% | [3]; at 1.2 µM -8% | [3]; at 3.7 µM -13% | [3]; at 11.0 µM -2% | [3]; at 33.0 µM 6% | [3]; at 100.0 µM 34% | [4]; at 1.2 µM 14% | [4]; at 3.7 µM 12% | [4]; [16] -6% | [4]; at 11.0 µM 19% | [4]; at 33.0 µM 28% | [4]; [17] 16% | [4]; at 50.0 µM 44.6% | [5]; at 1.2 µM -17% | [5]; at 3.7 µM -22% | [5]; [16] -8% | [5]; at 11.0 µM -12% | [5]; at 33.0 µM 32% | [5]; [17] 32% | [6]; at 1.2 µM -17% | [6]; at 3.7 µM -12% | [6]; at 11.0 µM -8% | [6]; at 33.0 µM 23% | [7]; [16] -3% | [7]; [17] 43% | [7]; at 50.0 µM 40.3% | [8]; at 1.2 µM 4% | [8]; at 3.7 µM 7% | [8]; at 11.0 µM 3% | [8]; at 33.0 µM 22% | [9]; [16] 5% | [9]; at 50.0 µM 13.6% | [10]; at 1.2 µM 6% | [10]; at 3.7 µM 17% | [10]; [16] -32% | [10]; at 11.0 µM 14% | [10]; at 33.0 µM 23% | [10]; at 50.0 µM 24.4% | [11]; at 1.2 µM -20% | [11]; at 3.7 µM -26% | [11]; at 11.0 µM -15% | [11]; at 33.0 µM -35% | [12]; at 1.2 µM -6% | [12]; at 3.7 µM -5% | [12]; at 11.0 µM 1% | [12]; at 33.0 µM 36% | [13]; at 1.2 µM -19% | [13]; at 3.7 µM -25% | [13]; at 11.0 µM -15% | [13]; at 33.0 µM 2% | [14]; [16] -23% | [14]; [17] 48% | [15]; at 1.2 µM -4% | [15]; at 3.7 µM -5% | [15]; at 11.0 µM 0% | [15]; at 33.0 µM 26%
active: [1]; at 100.0 µM 73% | [2]; at 100.0 µM 90% | [4]; at 100.0 µM 89% | [5]; at 50.0 µM 80.5% | [5]; at 100.0 µM 90% | [6]; at 100.0 µM 86% | [8]; at 100.0 µM 85% | [9]; [17] 74% | [10]; [17] 76% | [10]; at 100.0 µM 81% | [11]; at 100.0 µM 86% | [12]; at 100.0 µM 84% | [13]; at 100.0 µM 72% | [14]; at 50.0 µM 82% | [15]; at 100.0 µM 88%

CCN(CC)CC(=O)c1ccc2cc(Cl)c3ccccc3c2c1
active: [1]; at 11.0 µM 99% | [1]; at 33.0 µM 98% | [1]; at 100.0 µM 98% | [2]; at 11.0 µM 99% | [2]; at 33.0 µM 98% | [2]; at 100.0 µM 98% | [3]; at 3.7 µM 85% | [3]; at 11.0 µM 98% | [3]; at 33.0 µM 98% | [3]; at 100.0 µM 98% | [4]; at 11.0 µM 98% | [4]; at 33.0 µM 98% | [4]; [17] 98% | [4]; at 50.0 µM 99% | [4]; at 100.0 µM 98% | [5]; at 11.0 µM 99% | [5]; at 33.0 µM 99% | [5]; [17] 99% | [5]; at 50.0 µM 99.2% | [5]; at 100.0 µM 99% | [6]; at 11.0 µM 99% | [6]; at 33.0 µM 99% | [6]; at 100.0 µM 99% | [7]; [17] 99% | [7]; at 50.0 µM 99.2% | [8]; at 11.0 µM 99% | [8]; at 33.0 µM 98% | [8]; at 100.0 µM 99% | [9]; [17] 99% | [9]; at 50.0 µM 99.2% | [10]; at 11.0 µM 98% | [10]; at 33.0 µM 98% | [10]; [17] 98% | [10]; at 50.0 µM 99.2% | [10]; at 100.0 µM 98% | [14]; [17] 98% | [14]; at 50.0 µM 99.2%
inactive: [1]; at 1.2 µM 14% | [1]; at 3.7 µM 30% | [2]; at 1.2 µM 6% | [2]; at 3.7 µM 17% | [3]; at 1.2 µM 68% | [4]; at 1.2 µM 9% | [4]; at 3.7 µM 18% | [4]; [16] 26% | [5]; at 1.2 µM 12% | [5]; at 3.7 µM 24% | [5]; [16] 26% | [6]; at 1.2 µM 6% | [6]; at 3.7 µM 13% | [7]; [16] 42% | [8]; at 1.2 µM 8% | [8]; at 3.7 µM 11% | [9]; [16] 6% | [10]; at 1.2 µM -4% | [10]; at 3.7 µM 3% | [10]; [16] 10% | [14]; [16] 48% | [15]; at 1.2 µM 20% | [15]; at 3.7 µM 42%
